Source: the supplement of paper PMC10849652
The full data set covers some 7,900 targets. This sample favours those with a hit. About 0.6% of all pairs of compound and target were hits.

What was measured:
Assay in all cases: log2 fold change, soluble protein after heating vs DMSO (PISA); higher = thermal stabilisation; K562 cells, 10 uM, 30 min; active = over 0.2 and 3.5 SD of the protein, either way, in both replicates (recomputed)
[1] = compound: Cc1ccc(NC(=O)c2ccc(CN3CC[C@H](N(C)C)C3)c(C(F)(F)F)c2)cc1Nc1nccc(-c2cncnc2)n1 [bafetinib]
How it was run: (§1)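 K562 cells at 2×10^6 cells/mL were treated with 10 μM compound for 30 min. Aliquots were heated for 3 min across 48°C-58°C, pooled, and extracted in PBS with 0.5% NP-40 at 4°C; soluble protein was the supernatant after 21,000xg for 90 min. Soluble protein was quantified by TMTpro 16plex LC-MS/MS with channel sums equalised, and reported as log2 fold change in thermal stability against DMSO controls, with values from duplicates.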

[2] = compound: Cc1cccc(CC(=O)N2CCc3c2ccc(-c2cn(C)c4ncnc(N)c24)c3F)n1
How it was run: as §1

[3] = compound: Cc1cn(-c2cc(NC(=O)c3ccc(C)c(Nc4nccc(-c5cccnc5)n4)c3)cc(C(F)(F)F)c2)cn1 [nilotinib]
How it was run: as §1

[4] = compound: Cc1nc(Nc2n[nH]c3c2CN(C(=O)N[C@H](CN(C)C)c2ccccc2)C3(C)C)c2sccc2n1
How it was run: as §1

[5] = compound: Cc1nc(Nc2ncc(C(=O)Nc3c(C)cccc3Cl)s2)cc(N2CCN(CCO)CC2)n1 [dasatinib]
How it was run: as §1

[6] = compound: Cc1ncc(-c2ccnc(Nc3ccc(S(C)(=O)=O)cc3)n2)n1C(C)C
How it was run: as §1

[7] = compound: Cn1cc(-c2ccc3c(c2)CCN3C(=O)Cc2cccc(C(F)(F)F)c2)c2c(N)ncnc21
How it was run: as §1

[8] = compound: Cn1cc(-c2ccc3nnc(C(F)(F)c4ccc5ncccc5c4)n3n2)cn1
How it was run: as §1

[9] = compound: Cn1cncc1[C@@](N)(c1ccc(Cl)cc1)c1ccc2c(c1)c(-c1cccc(Cl)c1)cc(=O)n2C [tipifarnib]
How it was run: as §1

[10] = compound: FC(F)(F)c1ccc(/C=C/c2nc(COc3ccc(CCCCn4ccnn4)cc3)co2)cc1 [mubritinib]
How it was run: as §1

Measured: log2 fold change

DTWD1 (UniProt Q8N5C7)
inactive: [1] 0.006 | [2] -0.014 | [3] 0.057 | [4] 0 | [5] 0.001 | [6] 0.082 | [7] 0.051 | [8] -0.027 | [9] -0.02 | [10] 0.02

FAM122A (UniProt Q96E09)
UniProt Q96E09, sequence (Q96E09 whole entry, looked up): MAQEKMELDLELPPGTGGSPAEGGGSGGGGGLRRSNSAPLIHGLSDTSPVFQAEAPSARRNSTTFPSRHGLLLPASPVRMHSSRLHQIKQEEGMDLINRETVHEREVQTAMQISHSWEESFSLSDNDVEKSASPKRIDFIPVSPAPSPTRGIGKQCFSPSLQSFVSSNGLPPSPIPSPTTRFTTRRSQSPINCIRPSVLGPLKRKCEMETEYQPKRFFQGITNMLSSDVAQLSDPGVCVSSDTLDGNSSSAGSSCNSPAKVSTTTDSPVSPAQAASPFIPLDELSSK
inactive: [1] -0.096 | [2] -0.185 | [3] 0.027 | [4] -0.184 | [5] -0.054 | [6] 0.059 | [7] 0.024 | [8] 0.037 | [9] -0.059 | [10] 0.009

EIF2S3 (UniProt P41091)
inactive: [1] 0.133 | [2] -0.023 | [3] -0.04 | [4] 0.072 | [5] 0.043 | [6] 0.014 | [7] -0.081 | [8] -0.052 | [9] 0.019 | [10] -0.017

EFL1 (UniProt Q7Z2Z2)
inactive: [1] -0.043 | [2] -0.014 | [3] -0.147 | [4] -0.052 | [5] -0.077 | [6] 0.003 | [7] 0.021 | [8] 0.028 | [9] -0.026 | [10] -0.109

DHPS (UniProt P49366)
UniProt P49366, sequence (P49366 whole entry, looked up): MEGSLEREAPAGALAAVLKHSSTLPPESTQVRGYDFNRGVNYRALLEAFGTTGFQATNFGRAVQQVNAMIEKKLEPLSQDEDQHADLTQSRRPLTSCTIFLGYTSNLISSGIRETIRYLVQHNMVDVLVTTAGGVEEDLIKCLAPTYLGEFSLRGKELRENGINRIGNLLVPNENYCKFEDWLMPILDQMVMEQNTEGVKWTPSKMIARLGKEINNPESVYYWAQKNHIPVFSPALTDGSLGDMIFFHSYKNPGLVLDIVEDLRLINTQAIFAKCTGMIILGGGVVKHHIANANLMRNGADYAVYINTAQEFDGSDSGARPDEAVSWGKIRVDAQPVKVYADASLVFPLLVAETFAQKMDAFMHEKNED
inactive: [1] 0.026 | [2] -0.057 | [3] 0.035 | [4] 0.001 | [5] 0.014 | [6] 0.004 | [7] 0.008 | [8] -0.005 | [9] -0.047 | [10] 0.061

ERLIN2 (UniProt O94905)
UniProt O94905, sequence (O94905 whole entry, looked up): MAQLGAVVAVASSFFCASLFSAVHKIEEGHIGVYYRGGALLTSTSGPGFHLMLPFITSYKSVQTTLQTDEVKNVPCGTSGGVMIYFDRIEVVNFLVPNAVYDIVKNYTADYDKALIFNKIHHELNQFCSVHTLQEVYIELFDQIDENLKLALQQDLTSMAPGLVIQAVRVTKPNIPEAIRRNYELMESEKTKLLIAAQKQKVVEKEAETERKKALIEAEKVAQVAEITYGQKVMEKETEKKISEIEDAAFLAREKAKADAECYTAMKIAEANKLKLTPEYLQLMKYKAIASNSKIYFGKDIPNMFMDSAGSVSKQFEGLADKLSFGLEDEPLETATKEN
inactive: [1] 0.039 | [2] 0.032 | [3] -0.107 | [4] 0.012 | [5] -0.023 | [6] 0.023 | [7] -0.104 | [8] 0 | [9] 0.024 | [10] -0.049

DDB1 isoform 2 (UniProt Q16531)
inactive: [1] -0.286 | [2] -0.094

EDC3 (UniProt Q96F86)
UniProt Q96F86, sequence (Q96F86 whole entry, looked up): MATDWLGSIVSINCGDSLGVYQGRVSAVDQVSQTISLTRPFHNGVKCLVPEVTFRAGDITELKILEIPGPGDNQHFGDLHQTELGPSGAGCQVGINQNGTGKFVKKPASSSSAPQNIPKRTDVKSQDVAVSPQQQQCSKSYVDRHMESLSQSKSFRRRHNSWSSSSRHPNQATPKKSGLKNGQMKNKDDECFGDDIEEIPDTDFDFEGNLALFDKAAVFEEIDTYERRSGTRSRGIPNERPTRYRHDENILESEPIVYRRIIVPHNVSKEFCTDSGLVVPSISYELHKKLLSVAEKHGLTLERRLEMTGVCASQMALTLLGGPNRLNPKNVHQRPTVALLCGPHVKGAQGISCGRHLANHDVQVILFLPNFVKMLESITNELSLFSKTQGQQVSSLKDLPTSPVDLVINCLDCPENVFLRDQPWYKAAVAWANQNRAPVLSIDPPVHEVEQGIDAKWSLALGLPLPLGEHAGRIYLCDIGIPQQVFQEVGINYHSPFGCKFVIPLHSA
inactive: [1] -0.022 | [2] -0.013 | [3] -0.142 | [4] -0.127 | [5] -0.006 | [6] -0.151 | [7] -0.019 | [8] -0.006 | [9] -0.035 | [10] 0

CTU1 (UniProt Q7Z7A3)
inactive: [1] -0.024 | [2] 0.067 | [3] -0.062 | [4] -0.03 | [5] -0.145 | [6] -0.03 | [7] 0.035 | [8] 0.02 | [9] -0.043 | [10] 0.067

EVC2 (UniProt Q86UK5)
inactive: [1] -0.08 | [2] 0.023 | [3] -0.066 | [4] -0.092 | [5] -0.043 | [6] 0.131 | [7] -0.149 | [8] -0.148 | [9] 0.162 | [10] -0.053

DNAJC19 (UniProt Q96DA6)
UniProt Q96DA6, sequence (Q96DA6 whole entry, looked up): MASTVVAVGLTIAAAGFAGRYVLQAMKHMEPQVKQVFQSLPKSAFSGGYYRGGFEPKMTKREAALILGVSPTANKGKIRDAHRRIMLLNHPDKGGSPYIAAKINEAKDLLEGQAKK
inactive: [1] -0.123 | [2] 0.003 | [3] 0.025 | [4] 0.002 | [5] -0.003 | [6] -0.005 | [7] 0.012 | [8] 0.022 | [9] 0.012 | [10] 0.001

DIP2A (UniProt Q14689)
inactive: [1] -0.005 | [2] -0.019 | [3] 0.005 | [4] -0.07 | [5] -0.04 | [6] 0.01 | [7] 0.043 | [8] -0.053 | [9] 0.02 | [10] 0.002

EIF4E isoform 2 (UniProt P06730)
inactive: [1] 0.012 | [2] 0.05 | [3] 0.199 | [4] -0.072 | [5] 0.013 | [6] 0.272 | [7] 0.125 | [8] 0.082 | [9] -0.029 | [10] 0.045

EOGT (UniProt Q5NDL2)
UniProt Q5NDL2, sequence (Q5NDL2 whole entry, looked up): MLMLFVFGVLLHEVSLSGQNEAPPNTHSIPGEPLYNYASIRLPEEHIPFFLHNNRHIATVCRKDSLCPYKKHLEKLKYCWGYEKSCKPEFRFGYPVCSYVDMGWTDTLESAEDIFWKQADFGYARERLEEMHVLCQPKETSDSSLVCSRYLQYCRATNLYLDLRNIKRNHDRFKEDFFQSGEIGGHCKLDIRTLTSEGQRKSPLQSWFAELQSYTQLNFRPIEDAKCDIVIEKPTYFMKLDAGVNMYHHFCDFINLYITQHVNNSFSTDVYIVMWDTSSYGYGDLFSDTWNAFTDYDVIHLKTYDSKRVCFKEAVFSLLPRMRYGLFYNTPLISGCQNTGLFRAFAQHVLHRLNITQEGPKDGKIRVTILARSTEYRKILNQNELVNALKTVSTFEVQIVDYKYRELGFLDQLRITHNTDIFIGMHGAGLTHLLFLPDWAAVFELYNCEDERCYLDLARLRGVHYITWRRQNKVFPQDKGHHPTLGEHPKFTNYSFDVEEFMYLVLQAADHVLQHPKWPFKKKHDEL
inactive: [1] -0.009 | [2] -0.025 | [3] -0.044 | [4] 0.055 | [5] -0.052 | [6] -0.005 | [7] -0.082 | [8] -0.038 | [9] 0.029 | [10] -0.021

DHX16 (UniProt O60231)
inactive: [1] 0.001 | [2] 0.044 | [3] -0.031 | [4] 0.019 | [5] -0.095 | [6] -0.006 | [7] 0.059 | [8] 0.002 | [9] -0.04 | [10] 0.147

DHRS3 (UniProt O75911)
inactive: [1] 0.027 | [2] 0.017 | [3] 0.101 | [4] -0.031 | [5] 0.188 | [6] -0.025 | [8] 0.164 | [9] 0.012 | [10] 0.081
active: [7] 0.323

FAF2 (UniProt Q96CS3)
inactive: [1] -0.058 | [2] -0.022 | [3] -0.042 | [4] -0.049 | [5] -0.075 | [6] 0 | [7] 0.017 | [8] -0.04 | [9] -0.021 | [10] -0.011

FADS3 (UniProt Q9Y5Q0)
inactive: [1] -0.11 | [2] 0.044 | [3] 0.108 | [4] -0.012 | [5] -0.109 | [6] -0.013 | [7] 0.034 | [8] -0.037 | [9] -0.033 | [10] 0.059

EXOC1 (UniProt Q9NV70)
UniProt Q9NV70, sequence (Q9NV70 whole entry, looked up): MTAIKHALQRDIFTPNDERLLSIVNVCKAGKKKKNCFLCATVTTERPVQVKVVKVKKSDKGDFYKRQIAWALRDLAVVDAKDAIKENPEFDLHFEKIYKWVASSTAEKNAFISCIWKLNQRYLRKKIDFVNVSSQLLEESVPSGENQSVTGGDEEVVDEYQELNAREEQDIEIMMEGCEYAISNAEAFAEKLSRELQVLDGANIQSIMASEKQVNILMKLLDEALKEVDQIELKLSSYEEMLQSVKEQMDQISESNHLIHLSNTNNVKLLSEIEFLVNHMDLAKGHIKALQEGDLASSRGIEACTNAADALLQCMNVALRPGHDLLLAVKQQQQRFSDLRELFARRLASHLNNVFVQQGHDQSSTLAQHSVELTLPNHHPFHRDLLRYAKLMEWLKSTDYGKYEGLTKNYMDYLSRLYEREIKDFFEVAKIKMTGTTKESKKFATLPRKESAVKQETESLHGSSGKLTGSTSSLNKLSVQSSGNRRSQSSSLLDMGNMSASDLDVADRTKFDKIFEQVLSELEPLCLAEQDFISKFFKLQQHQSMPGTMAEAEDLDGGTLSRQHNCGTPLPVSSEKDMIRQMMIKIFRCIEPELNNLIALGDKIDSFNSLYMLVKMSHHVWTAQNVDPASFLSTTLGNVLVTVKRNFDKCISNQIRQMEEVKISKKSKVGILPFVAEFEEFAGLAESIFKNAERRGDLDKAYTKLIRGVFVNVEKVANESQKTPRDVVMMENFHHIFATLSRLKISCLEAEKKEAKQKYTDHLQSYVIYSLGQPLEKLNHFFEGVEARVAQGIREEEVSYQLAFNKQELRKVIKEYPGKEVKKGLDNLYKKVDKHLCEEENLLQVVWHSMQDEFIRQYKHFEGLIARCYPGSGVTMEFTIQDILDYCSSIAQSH
inactive: [1] 0.061 | [2] 0.025 | [3] -0.034 | [4] -0.069 | [5] -0.126 | [6] -0.051 | [7] -0.008 | [8] 0.026 | [9] -0.098 | [10] 0.032

CTSL (UniProt P07711)
UniProt P07711, sequence (P07711 whole entry, looked up): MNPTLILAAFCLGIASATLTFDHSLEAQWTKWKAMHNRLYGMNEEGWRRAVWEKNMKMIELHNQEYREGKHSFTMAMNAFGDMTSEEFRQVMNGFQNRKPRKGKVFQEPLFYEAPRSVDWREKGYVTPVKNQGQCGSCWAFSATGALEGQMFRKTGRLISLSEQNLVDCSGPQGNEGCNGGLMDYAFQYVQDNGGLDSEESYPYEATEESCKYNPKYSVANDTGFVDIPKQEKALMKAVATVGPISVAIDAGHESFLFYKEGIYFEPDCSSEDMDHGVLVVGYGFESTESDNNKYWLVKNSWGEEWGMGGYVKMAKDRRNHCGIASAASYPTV
inactive: [1] -0.261 | [2] -0.046 | [3] 0.041 | [4] 0.103 | [5] 0.14 | [6] 0.004 | [7] 0.013 | [8] 0.045 | [9] 0.145 | [10] -0.006

ECH1 (UniProt Q13011)
inactive: [1] 0.318 | [2] -0.003 | [3] -0.024 | [4] 0.013 | [5] 0.249 | [6] -0.033 | [7] 0.134 | [8] 0.039 | [9] -0.056 | [10] -0.011

DPH5 isoform 5 (UniProt Q9H2P9)
inactive: [1] 0.025 | [2] 0.037 | [3] 0.013 | [4] -0.023 | [6] 0.003 | [7] 0.085 | [8] 0.006 | [9] -0.121 | [10] 0.049
active: [5] 0.253

CTSC (UniProt P53634)
UniProt P53634, sequence (P53634 whole entry, looked up): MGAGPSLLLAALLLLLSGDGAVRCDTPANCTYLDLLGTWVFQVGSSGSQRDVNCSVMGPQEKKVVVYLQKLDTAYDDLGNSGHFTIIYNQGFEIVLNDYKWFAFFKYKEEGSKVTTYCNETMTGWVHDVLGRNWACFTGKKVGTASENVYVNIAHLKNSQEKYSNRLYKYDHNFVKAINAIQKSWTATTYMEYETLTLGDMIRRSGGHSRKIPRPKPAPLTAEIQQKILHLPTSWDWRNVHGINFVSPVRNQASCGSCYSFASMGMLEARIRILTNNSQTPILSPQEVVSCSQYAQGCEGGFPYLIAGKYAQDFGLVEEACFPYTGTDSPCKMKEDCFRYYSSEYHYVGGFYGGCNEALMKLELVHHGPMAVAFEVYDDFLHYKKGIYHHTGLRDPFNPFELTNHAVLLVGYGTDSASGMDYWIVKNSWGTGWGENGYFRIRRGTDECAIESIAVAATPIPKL
active: [1] -0.452
inactive: [2] -0.004 | [3] -0.008 | [4] 0 | [5] 0.046 | [6] -0.033 | [7] 0.041 | [8] 0.004 | [9] -0.039 | [10] 0.056

EHD2 (UniProt Q9NZN4)
UniProt Q9NZN4, sequence (Q9NZN4 whole entry, looked up): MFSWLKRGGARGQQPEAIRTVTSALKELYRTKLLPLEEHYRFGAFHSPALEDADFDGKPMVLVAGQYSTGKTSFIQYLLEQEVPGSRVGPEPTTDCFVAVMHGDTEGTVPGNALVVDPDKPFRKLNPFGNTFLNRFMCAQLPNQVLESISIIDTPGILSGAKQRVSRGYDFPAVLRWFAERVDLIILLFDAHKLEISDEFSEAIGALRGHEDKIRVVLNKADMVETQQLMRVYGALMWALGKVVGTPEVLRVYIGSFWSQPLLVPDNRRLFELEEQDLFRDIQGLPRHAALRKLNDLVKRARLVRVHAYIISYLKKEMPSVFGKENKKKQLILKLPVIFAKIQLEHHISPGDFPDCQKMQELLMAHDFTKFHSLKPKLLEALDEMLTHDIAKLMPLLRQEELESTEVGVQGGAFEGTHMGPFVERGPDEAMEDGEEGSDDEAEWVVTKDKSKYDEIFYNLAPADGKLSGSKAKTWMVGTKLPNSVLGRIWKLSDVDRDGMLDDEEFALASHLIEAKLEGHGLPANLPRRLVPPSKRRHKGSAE
inactive: [1] -0.051 | [2] 0.008 | [3] -0.062 | [4] 0.01 | [5] -0.112 | [6] 0.003 | [7] 0.012 | [8] -0.031 | [9] -0.028 | [10] -0.061

DBT (UniProt P11182)
active: [10] -0.207
inactive: [1] 0.02 | [2] -0.037 | [3] 0.036 | [4] -0.014 | [5] -0.002 | [6] -0.033 | [7] -0.026 | [8] -0.03 | [9] 0.011

DHCR24 (UniProt Q15392)
UniProt Q15392, sequence (Q15392 whole entry, looked up): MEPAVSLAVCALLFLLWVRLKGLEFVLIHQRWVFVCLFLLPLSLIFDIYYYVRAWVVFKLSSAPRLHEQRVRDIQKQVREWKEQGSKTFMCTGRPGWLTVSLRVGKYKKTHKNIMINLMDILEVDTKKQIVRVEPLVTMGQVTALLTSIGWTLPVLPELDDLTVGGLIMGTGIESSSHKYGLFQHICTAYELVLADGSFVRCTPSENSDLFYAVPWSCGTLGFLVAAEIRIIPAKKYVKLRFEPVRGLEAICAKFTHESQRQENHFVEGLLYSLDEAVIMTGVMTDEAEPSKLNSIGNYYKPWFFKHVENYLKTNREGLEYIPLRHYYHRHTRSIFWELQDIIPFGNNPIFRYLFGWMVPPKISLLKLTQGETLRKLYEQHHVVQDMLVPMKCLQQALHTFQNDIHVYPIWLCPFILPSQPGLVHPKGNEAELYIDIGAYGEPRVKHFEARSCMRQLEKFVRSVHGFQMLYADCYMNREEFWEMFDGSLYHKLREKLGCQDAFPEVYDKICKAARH
inactive: [2] -0.001 | [3] -0.03 | [4] 0.025 | [5] 0.127 | [6] 0.577 | [7] 0.292 | [8] 0.043 | [9] -0.006 | [10] 0.47
active: [1] 1.39

CTSA (UniProt P10619)
inactive: [2] -0.04 | [3] 0.052 | [4] 0.015 | [5] 0.112 | [6] -0.001 | [7] 0.019 | [8] 0.005 | [9] 0.16 | [10] 0.007
active: [1] -0.595

EBNA1BP2 (UniProt Q99848)
inactive: [1] 0.312 | [2] -0.114 | [3] 0.114 | [4] -0.089 | [5] 0.226 | [6] -0.004 | [7] -0.499 | [8] -0.176 | [9] 0.134 | [10] -0.124

DLD (UniProt P09622)
active: [10] -0.429
inactive: [1] -0.028 | [2] -0.042 | [3] 0.034 | [4] -0.018 | [5] -0.025 | [6] -0.066 | [7] -0.04 | [8] 0.015 | [9] -0.008

DBN1 isoform 3 (UniProt Q16643)
inactive: [1] -0.106 | [2] 0.032 | [3] -0.05 | [4] -0.043 | [6] -0.041 | [7] -0.22 | [8] -0.069 | [9] 0.086 | [10] 0
active: [5] 0.264

CYFIP1 (UniProt Q7L576)
inactive: [1] -0.064 | [2] 0.002 | [3] -0.015 | [4] -0.064 | [5] -0.05 | [6] -0.024 | [7] 0.049 | [8] -0.006 | [9] -0.011 | [10] 0.022
